Test results taken from PubChem BioAssay AID1645853 (Buhrlage Lab, Dana-Farber Cancer Institute and Novartis …, 2021).
Hit rate of the full screen: of about 47,000 compounds, about 2,000 (4.3%) were called active. The sample as a whole holds a higher share of actives than the screen did. Values without a mark were called inactive. Rule as the data show it: active = inhibition above about 30%; inactive = the rest.

Biological target: Ubiquitin carboxyl-terminal hydrolase 8 (Homo sapiens) (UniProt P40818)
Experiment: blocks human USP8 ubiquitin-rhodamine cleavage (AID 1645853)
Details: purified USP8, Ub-rhodamine cleavage fluorescence, 30 min; at 20 µM; stronger effect = higher value

Chain of Ubiquitin carboxyl-terminal hydrolase 8 (Homo sapiens) (P40818 whole entry, looked up): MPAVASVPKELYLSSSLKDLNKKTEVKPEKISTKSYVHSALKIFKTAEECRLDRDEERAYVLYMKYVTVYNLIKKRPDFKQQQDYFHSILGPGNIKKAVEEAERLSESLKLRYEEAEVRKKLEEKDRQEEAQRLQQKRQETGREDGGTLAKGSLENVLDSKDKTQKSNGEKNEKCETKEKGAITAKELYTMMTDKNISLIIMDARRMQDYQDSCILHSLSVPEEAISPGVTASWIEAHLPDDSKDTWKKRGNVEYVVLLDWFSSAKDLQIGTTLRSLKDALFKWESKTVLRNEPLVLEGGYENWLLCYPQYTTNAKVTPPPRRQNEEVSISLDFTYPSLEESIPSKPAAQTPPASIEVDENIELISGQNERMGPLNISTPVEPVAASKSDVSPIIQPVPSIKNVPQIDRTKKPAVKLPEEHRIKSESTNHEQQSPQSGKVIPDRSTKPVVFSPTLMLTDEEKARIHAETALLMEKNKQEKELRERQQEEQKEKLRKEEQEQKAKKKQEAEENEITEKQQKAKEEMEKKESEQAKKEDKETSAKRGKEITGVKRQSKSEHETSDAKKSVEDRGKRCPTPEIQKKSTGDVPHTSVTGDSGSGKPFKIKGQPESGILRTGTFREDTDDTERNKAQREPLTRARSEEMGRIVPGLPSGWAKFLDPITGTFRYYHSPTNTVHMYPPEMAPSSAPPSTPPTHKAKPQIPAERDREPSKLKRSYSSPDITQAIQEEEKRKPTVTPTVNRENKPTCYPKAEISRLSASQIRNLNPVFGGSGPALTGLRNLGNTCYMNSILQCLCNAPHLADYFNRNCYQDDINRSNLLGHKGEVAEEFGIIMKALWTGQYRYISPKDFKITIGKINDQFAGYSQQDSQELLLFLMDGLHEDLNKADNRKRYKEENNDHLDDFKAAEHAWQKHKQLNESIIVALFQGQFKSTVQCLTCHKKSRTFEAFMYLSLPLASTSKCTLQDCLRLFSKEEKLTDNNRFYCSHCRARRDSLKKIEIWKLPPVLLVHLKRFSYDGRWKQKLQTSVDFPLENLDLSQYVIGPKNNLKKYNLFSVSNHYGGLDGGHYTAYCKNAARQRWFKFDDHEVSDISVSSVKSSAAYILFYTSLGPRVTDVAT

SMILES | inhibition
Cc1ccc(Nc2nc(NCC(=O)Nc3cc(C)ccc3C)nc(Nc3ccc(C)cc3)n2)cc1 | 38% (active)
CCS(=O)(=O)Nc1cc(S(=O)(=O)Nc2cc(Cl)ccc2Cl)ccc1N1CCOCC1 | 2.1%
CC(=O)N[C@@]12CN(C)CC[C@@H]1[C@@H](c1ccccc1)N(CC(=O)Nc1cc(F)ccc1C)C2 | -5.94%
C=C1CCC2[C@](C)(CCC[C@]2(C)C(=O)OC)[C@H]1CCc1ccoc1C[N+](C)(C)Cc1ccccc1 (stereo not given in full) | 30.8% (active)
O=C(Cn1c(=O)n(Cc2ccc3c(c2)OCO3)c(=O)c2ccccc21)NCc1ccco1 | 8.11%
CSc1cccc(NC(=O)COc2ccc(C(=O)c3ccccc3)cc2)c1 | -0.948%
Cc1ccc(-c2noc(-c3cccc(OCC(=O)N(C)C)c3)n2)cc1 | -30%
O=C(CSc1ncn[nH]1)NCc1ccc2c(c1)OCO2 | 19.2%
Cc1cccc(C2=NC3(CCN(CC(=O)Nc4ccccc4C)CC3)NC2=O)c1 | -2.9%
COc1ccc(C(=O)N2CCC(Cc3nc(-c4cnccn4)no3)CC2)cc1 | 6%
CCc1ccccc1NS(=O)(=O)c1c(C)[nH]c(C)c1C(=O)N1CCCC1 | 2.16%
O=C(CSc1nnc(-c2cccnc2)o1)N1CCN(c2ccc(F)cc2)CC1 | 19%
CCCCc1nc2sc3c(SCC(=O)NCc4ccccc4)ncnc3c2c2c1CCC2 | -1.42%
O=C(NCc1ccncc1)c1nnn(-c2ccc(F)cc2)c1-c1ccncc1 | 5.41%
O=C(Nc1ccccc1)N1CCN(c2ncccc2-c2nnc(C3CC3)o2)CC1 | -5.37%
COc1cccc(CNC(=O)N2CCN(Cc3ccc4nccnc4c3)CC2)c1 | -8.24%
Cc1ccc(-n2cc(-c3noc(C(=O)Nc4ccc(F)cc4C)n3)nn2)cc1 | 99% (active)
FC(F)(F)c1ccc(-c2cnc([C@@H]3COCCN3C3CCOCC3)[nH]2)cc1 | 2.96%
O=C(NC1CCN(Cc2ccccc2)CC1)c1cc2cn(C3CC3)cc2s1 | 31.4% (active)
CCN(C)C(=O)c1cc(-c2ccn(-c3ccccc3)n2)n2ccccc12 | -39.1%
CC1[C@@H]2[C@@H](C(=O)N3CCOCC3)C[C@H](CN1S(=O)(=O)N(C)C)N2Cc1ccccc1 (stereo not given in full) | 0.42%
CCc1cccc(C)c1NC(=O)CSc1nc2c(c(=O)[nH]1)CCCC2 | 18%
COCCNC(=O)c1ccc2nnc3ncn(C(C)C)c3c2c1 | -31.7%
Cc1csc(C2(NC(=O)Cc3cc(C)on3)CCCC2)n1 | 74.9% (active)
CSCCC(NC(=O)C1CCCC1)c1nc2ccccc2[nH]1 (stereo not given) | -5.64%
